Inconclusive results are not listed. The list shows a part of the results. The source made the active and inactive calls. Unless noted, the call rests on the fitted dose curve; in most records, active means well fitted curve in the direction sought with a large enough effect; inconclusive means small, poorly fitted or top-dose-only effect, or another doubt; inactive means no such curve, though single readings can be large; an effect the other way counts as inactive or inconclusive.
Key:
[1] = S16 Schwann cell viability assay (CellTiter-Glo assay) (AID 624031);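 further: cellular ATP luminescence as a viability measure; plate controls were DMSO-treated cells for no effect and cell-free wells for full effect; nearly all actives have a fitted effect of over 70% in size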
How it was run: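 Native S16 rat Schwann cells in DMEM/10% FBS without phenol red were incubated overnight, then exposed to compounds for 24 h at 37 °C/5% CO2. Viability was read as ATP luminescence (CellTiter-Glo), normalized to no-cell wells and DMSO (0%).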

[2] = S16 Schwann cell PMP22 intronic element firefly luciferase assay (AID 624032);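 further: plate controls were DMSO for no effect and PTC124 positive control mean for full effect; nearly all actives have a fitted effect of over 30% in size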
How it was run: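 Rat S16 Schwann cells stably carrying firefly luciferase driven by a PMP22 intronic element, in 10% FBS, treated 24 h at 37 C. ONE-Glo luminescence normalized to PTC124 control and DMSO (0%); curves classed by r2, magnitude and activity.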

[3] = S16 Schwann cell PMP22 intronic element beta-lactamase assay (AID 624044; calls by dose curve;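 further: 0% = DMSO and -100% = potassium clavulanate positive control; nearly all actives have a fitted effect of over 15% in size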)
How it was run: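 Beta-lactamase reporter under a PMP22 intronic regulatory element in stable S16 rat Schwann cells; 24 h compound exposure. 460 nm blue signal normalized between DMSO (0%) and potassium clavulanate, with 535 nm FRET tracking viability; curves classed by r2 and response.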

[4] = system: CP215; test: qHTS profiling for inhibitors of Plasmodium falciparum proliferation (AID 504749); further: nearly all actives have a fitted effect of over 60% in size; further: potency means the concentration at half of the fitted maximal effect;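 on activity, negative = inhibition: 0% = DMSO vehicle and full inhibition = artemisinin control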; settings: P. falciparum in erythrocytes, SYBR Green DNA, 72 h; series mostly up to 28.7 µM
How it was run: (§1)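 SYBR Green fluorescence (ex 485 nm, em 535 nm) reports parasite DNA after 72 h compound exposure of infected red cells at 0.3% parasitemia, 2.5% hematocrit; signal normalized to 0.29 uM artemisinin and vehicle wells.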

[5] = system: CP291; test: as above; settings: P. falciparum in erythrocytes, SYBR Green DNA, 72 h; series mostly up to 28.7 µM
How it was run: as §1

[6] = system: CP297; test: as above; settings: P. falciparum in erythrocytes, SYBR Green DNA, 72 h; series mostly up to 28.7 µM
How it was run: as §1

[7] = system: CP335; test: as above; settings: P. falciparum in erythrocytes, SYBR Green DNA, 72 h; series mostly up to 28.7 µM
How it was run: as §1

[8] = system: Dd2; test: as above; settings: P. falciparum in erythrocytes, SYBR Green DNA, 72 h; series mostly up to 28.7 µM
How it was run: as §1

[9] = system: GB4; test: as above; settings: P. falciparum in erythrocytes, SYBR Green DNA, 72 h; series mostly up to 28.7 µM
How it was run: as §1

[10] = target: DNA polymerase eta (Homo sapiens) (UniProt Q9Y253); test: qHTS for Inhibitors of Polymerase Eta: Confirmatory Assay for Cherry-picked Compounds (AID 720502); settings: Pol eta primer extension, TAMRA/BHQ fluorescence, 10 min; further: potency means the concentration at half of the fitted maximal effect
DNA polymerase eta (Homo sapiens), sequence (Q9Y253 whole entry, looked up): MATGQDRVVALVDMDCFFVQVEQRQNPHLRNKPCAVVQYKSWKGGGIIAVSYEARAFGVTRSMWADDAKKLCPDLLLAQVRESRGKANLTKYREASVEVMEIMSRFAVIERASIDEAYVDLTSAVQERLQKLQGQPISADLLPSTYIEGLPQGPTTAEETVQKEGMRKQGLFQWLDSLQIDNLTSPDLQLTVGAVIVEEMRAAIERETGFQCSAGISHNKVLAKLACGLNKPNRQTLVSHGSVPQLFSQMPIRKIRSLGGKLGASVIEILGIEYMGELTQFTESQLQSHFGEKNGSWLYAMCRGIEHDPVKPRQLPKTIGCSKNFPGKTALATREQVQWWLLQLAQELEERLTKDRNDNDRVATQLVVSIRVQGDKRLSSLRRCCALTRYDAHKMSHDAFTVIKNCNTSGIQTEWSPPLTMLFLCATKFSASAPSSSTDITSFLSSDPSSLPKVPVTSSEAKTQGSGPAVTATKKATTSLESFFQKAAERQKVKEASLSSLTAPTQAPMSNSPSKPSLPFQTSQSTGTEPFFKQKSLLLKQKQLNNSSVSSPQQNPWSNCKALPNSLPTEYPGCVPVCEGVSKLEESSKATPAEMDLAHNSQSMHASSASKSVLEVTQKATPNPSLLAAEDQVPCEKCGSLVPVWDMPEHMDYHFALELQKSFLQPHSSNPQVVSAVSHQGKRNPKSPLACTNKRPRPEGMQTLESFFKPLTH
How it was run: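 10 nM Pol eta + cpd, 15 min RT; start w/ 50 nM final primer/TAMRA-reporter/BHQ-2-template substrate; kinetic read 0 and 10 min, ex 525/em 598 nm. Buffer-only wells = negative control.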

[11] = target: Tyrosyl-DNA phosphodiesterase 1 (Homo sapiens) (UniProt Q9NUW8); test: Confirmation Assay for Inhibitors of Tyrosyl-DNA Phosphodiesterase (TDP1) (AID 489007); settings: recombinant human TDP1 enzymatic activity, dose-response; further: potency means the concentration at half of the fitted maximal effect; nearly all actives have a fitted effect of over 40% in size
Tyrosyl-DNA phosphodiesterase 1 (Homo sapiens), sequence (Q9NUW8 whole entry, looked up): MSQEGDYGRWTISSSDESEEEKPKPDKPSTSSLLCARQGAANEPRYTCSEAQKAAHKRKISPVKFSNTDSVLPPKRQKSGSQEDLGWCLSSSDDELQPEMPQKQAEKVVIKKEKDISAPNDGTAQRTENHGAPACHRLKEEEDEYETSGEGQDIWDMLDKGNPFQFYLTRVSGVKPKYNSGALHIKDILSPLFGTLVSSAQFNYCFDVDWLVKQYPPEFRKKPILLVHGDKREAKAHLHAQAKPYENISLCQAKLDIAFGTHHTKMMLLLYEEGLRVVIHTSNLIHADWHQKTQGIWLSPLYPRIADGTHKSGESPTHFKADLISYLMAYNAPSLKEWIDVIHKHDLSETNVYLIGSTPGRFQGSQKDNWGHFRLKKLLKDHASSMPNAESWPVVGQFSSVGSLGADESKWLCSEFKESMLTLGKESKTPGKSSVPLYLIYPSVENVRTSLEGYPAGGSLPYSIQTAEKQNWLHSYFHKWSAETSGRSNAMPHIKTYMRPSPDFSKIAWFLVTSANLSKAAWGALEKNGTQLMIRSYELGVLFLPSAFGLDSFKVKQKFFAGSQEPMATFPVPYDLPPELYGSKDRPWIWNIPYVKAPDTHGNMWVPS
How it was run: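 AlphaScreen read-out: streptavidin donor and anti-FITC acceptor beads (10 ug/ml) bind intact substrate, so Tdp1 removal of tyrosine-FITC lowers signal. Enzyme 1 nM, substrate 15 nM, 5 min reaction at room temperature after 15 min compound preincubation.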

[12] = target: Ubiquitin carboxyl-terminal hydrolase 1 (Homo sapiens) (UniProt O94782); test: Inhibitors of USP1/UAF1: Pilot qHTS (AID 504865);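 further: rhodamine fluorescence freed from ubiquitin-rhodamine substrate followed over time; top concentration of the series differs between compounds; on the % scale 0 is the no-effect control and ±100 the full control effect; nearly all actives have a fitted effect of over 35% in size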
Ubiquitin carboxyl-terminal hydrolase 1 (Homo sapiens), sequence (O94782 whole entry, looked up): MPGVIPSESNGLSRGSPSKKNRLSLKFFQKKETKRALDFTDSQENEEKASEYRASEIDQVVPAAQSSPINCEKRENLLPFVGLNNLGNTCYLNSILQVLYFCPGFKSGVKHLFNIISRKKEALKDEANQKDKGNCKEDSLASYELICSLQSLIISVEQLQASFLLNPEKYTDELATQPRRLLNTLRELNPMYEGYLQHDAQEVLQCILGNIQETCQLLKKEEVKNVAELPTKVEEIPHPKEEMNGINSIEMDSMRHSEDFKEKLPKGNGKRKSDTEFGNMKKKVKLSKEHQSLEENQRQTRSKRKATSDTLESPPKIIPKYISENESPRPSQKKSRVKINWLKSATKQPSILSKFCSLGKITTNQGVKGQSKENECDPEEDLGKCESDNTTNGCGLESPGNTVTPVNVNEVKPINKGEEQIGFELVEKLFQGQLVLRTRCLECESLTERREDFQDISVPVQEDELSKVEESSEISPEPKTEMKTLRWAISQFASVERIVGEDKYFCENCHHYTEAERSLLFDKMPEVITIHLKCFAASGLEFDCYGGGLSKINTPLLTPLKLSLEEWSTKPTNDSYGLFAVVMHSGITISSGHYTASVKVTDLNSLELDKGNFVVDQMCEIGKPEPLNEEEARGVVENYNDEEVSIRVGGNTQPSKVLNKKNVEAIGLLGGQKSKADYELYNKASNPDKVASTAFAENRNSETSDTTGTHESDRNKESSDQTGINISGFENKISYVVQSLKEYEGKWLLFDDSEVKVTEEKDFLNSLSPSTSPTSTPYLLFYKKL
How it was run: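 1nM USP1/UAF1 + cpd, 15 min RT; start w/ Ub-Rho 150nM final; kinetic FL 480/540 nm, 6 reads q60 s. Buffer 50mM HEPES pH 7.8, 0.5mM EDTA, 1mM TCEP, 0.01% Tween-20, 0.1 mg/ml BSA.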

[13] = qHTS profiling for inhibitors of Plasmodium falciparum proliferation (AID 504749); further: nearly all actives have a fitted effect of over 60% in size; further: potency means the concentration at half of the fitted maximal effect;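 on activity, negative = inhibition: 0% = DMSO vehicle and full inhibition = artemisinin control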; settings: P. falciparum in erythrocytes, SYBR Green DNA, 72 h, at 28.7 µM (top of the series)
How it was run: as §1

[14] = system: AS120; test: as above; settings: P. falciparum in erythrocytes, SYBR Green DNA, 72 h; series mostly up to 28.7 µM
How it was run: as §1

[15] = system: ATS189; test: as above; settings: P. falciparum in erythrocytes, SYBR Green DNA, 72 h; series mostly up to 28.7 µM
How it was run: as §1

[16] = system: CP237; test: as above; settings: P. falciparum in erythrocytes, SYBR Green DNA, 72 h; series mostly up to 28.7 µM
How it was run: as §1

[17] = system: CP247; test: as above; settings: P. falciparum in erythrocytes, SYBR Green DNA, 72 h; series mostly up to 28.7 µM
How it was run: as §1

[18] = system: HB3; test: as above; settings: P. falciparum in erythrocytes, SYBR Green DNA, 72 h; series mostly up to 28.7 µM
How it was run: as §1

[19] = system: TAB109; test: as above; settings: P. falciparum in erythrocytes, SYBR Green DNA, 72 h; series mostly up to 28.7 µM
How it was run: as §1

[20] = system: W2; test: as above; settings: P. falciparum in erythrocytes, SYBR Green DNA, 72 h; series mostly up to 28.7 µM
How it was run: as §1

C=C1CC[C@H](O)C/C1=C/C=C1\CCC[C@]2(C)[C@@H]([C@H](C)CCCC(C)C)CC[C@@H]12
active: Potency [8] 12.6 µM
inactive: Potency [1] | Potency [2] | outcome [3] | Potency [4] | Potency [5] | Potency [6] | Potency [7] | Potency [9]

C=CCn1c(=S)[nH]c2scc(-c3ccco3)c2c1=O
active: Potency [10] 26.9 µM

Cc1cc(C)c2nc(-c3ccco3)cc(C(=O)O)c2c1
active: Potency [11] 15.8 µM

Oc1cc2c(cc1O)[C@H]1c3ccc(O)c(O)c3OC[C@@]1(O)C2
inactive: Potency [12]

Cc1c(C(=O)O)c(O)cc2c1C(=O)c1c(O)c([C@H]3O[C@H](CO)[C@@H](O)[C@H](O)[C@H]3O)c(O)c(O)c1C2=O
inactive: outcome [3] | activity, negative = inhibition ([13]; parasite line A) 5.98% | activity, negative = inhibition ([13]; parasite line B) 13.4% | Potency [14] | Potency [15] | Potency [4] | Potency [16] | Potency [17] | Potency [5] | Potency [6] | Potency [7] | Potency [8] | Potency [9] | Potency [18] | Potency [19] | Potency [20]

— PubChem BioAssay (NCATS)
